Records with an inconclusive call do not appear. Active and inactive are the calls of the source. Calls come from the whole dose curve; as a rule, active = well fitted curve in the direction sought with a large enough effect; inconclusive = small, poorly fitted or top-dose-only effect, or another doubt; inactive = no such curve, though single readings can be large; an effect the other way counts as inactive or inconclusive.
Legend:
[1] = Cellular Toxicity (caspase-3) Mesangial (AID 660); settings: mesangial cells, normalized: DMSO 0%, 100 µM tamoxifen 100%; at 91.7 µM (top of the series);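 note: combined caspase 3 and 7 activity read by Caspase-Glo luminescence; cells exposed to compound for 16 h before the caspase read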
Summary of the method: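 Human renal glomerular mesangial cells, 1000/well, 5 h at 37 C before 16 h compound treatment. Caspase-Glo 3/7 luminescence after 20 min; normalized to DMSO and 100 uM tamoxifen, AC50 from Hill fit.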

[2] = Cellular Toxicity (caspase-3) SK-N-SH (AID 661);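 note: 0% = DMSO basal and 100% = 10 µM staurosporine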
Summary of the method: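 Human SK-N-SH neuroblastoma cells, 1500/well, were exposed to compounds for 16 hours at 37 °C. Caspase-Glo 3/7 luminescence was normalized to DMSO (basal) and 10 uM staurosporine (100%), and AC50 came from a Hill fit.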

[3] = Cellular Toxicity (caspase-3) H-4-II-E (AID 663); settings: H-4-II-E rat hepatoma, scaled: DMSO 0%, 100 µM tamoxifen 100%; at 92.2 µM (top of the series);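 note: cells exposed to compound for 16 hr before readout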
Summary of the method: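 Apoptosis induction is scored as increased luminescence from caspase 3/7 substrate cleavage in rat hepatoma H-4-II-E cells exposed to compound for 16 hr. Activity is scaled between DMSO and 100 uM tamoxifen.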

[4] = Cellular Toxicity (caspase-3) Hek293 (AID 664); settings: HEK293 caspase-3 activation, DMSO = 0%, 100 µM tamoxifen = 100%; at 92.2 µM (top of the series);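 note: cells exposed to compound for 16 h at 37 °C before readout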
Summary of the method: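 HEK293 cells in complete medium treated 16 h at 37 °C, then Caspase-Glo 3/7 luminescence read after 20 min at room temperature. Normalized to DMSO and 100 uM tamoxifen; AC50 from Hill fit of concentration-response.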

[5] = Cellular Toxicity (caspase-3) N2a (AID 665);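 note: compound exposure lasted 16 h at 37 °C before readout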
Summary of the method: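 Mouse N2a neuroblastoma cells, 1500 per well, treated 16 h at 37 °C in complete medium; caspase-3/7 activity by Caspase-Glo luminescence after 1 h. Normalized to DMSO and 10 uM staurosporine; AC50 from Hill fits.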

[6] = Cellular Toxicity (caspase-3) NIH 3T3 (AID 666);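 note: caspase signal read after 16 h compound exposure; 0% = DMSO basal and 100% = 100 µM tamoxifen stimulation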
Summary of the method: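 Mouse NIH 3T3 fibroblasts (1000/well) treated 16 h at 37 C; caspase-3/7 activity measured by Caspase-Glo 3/7 luminescence after 20 min. Normalized to DMSO and 100 uM tamoxifen; AC50 from Hill fits.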

[7] = Cellular Toxicity (caspase-3) Renal Proximal Tubule (AID 667); settings: Potency: caspase-3 activation;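 note: cells exposed to compound for 16 hours at 37 °C before detection; 0% = DMSO basal and 100% = 10 µM staurosporine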
Summary of the method: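 Freshly isolated primary rat kidney proximal tubule cells, 1000/well, treated 16 hr at 37 °C, then Caspase-Glo 3/7 luminescence after 1 hr. Normalized to DMSO and 10 uM staurosporine; AC50 from Hill fit.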

[8] = target: Cytochrome P450 3A4 (Homo sapiens) (UniProt P08684); assay: qHTS Assay for Inhibitors and Substrates of Cytochrome P450 3A4 (AID 884); note: % is set by controls: 0 for no effect and ±100 for the full control effect; nearly all actives have a fitted effect of over 50% in size
Summary of the method: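 20 nM human CYP3A4 with 25 uM Luciferin-PPXE (at KM) in 200 mM KPO4, preincubated 10 min with compound; NADPH regeneration started a 60 min RT reaction. Luciferin detected by luminescence, normalized to 57 uM ketoconazole as full inhibition.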

[9] = Cell Viability - LYMP2-001 (AID 921);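 note: cells exposed to compound for 24 h at 37 °C; 0% = DMSO only and full inhibition = tetraoctylammonium bromide control wells; nearly all actives have a fitted effect of over 70% in size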
Summary of the method: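 Human lymphoblastoid LYMP2-001 cells, 2500 per well, in complete medium, treated 24 h at 37 C. Viability from cellular ATP by CellTiter-Glo luminescence; AC50 from Hill-equation fits of qHTS concentration-response.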

Cytochrome P450 3A4 (Homo sapiens), sequence (P08684 whole entry, looked up): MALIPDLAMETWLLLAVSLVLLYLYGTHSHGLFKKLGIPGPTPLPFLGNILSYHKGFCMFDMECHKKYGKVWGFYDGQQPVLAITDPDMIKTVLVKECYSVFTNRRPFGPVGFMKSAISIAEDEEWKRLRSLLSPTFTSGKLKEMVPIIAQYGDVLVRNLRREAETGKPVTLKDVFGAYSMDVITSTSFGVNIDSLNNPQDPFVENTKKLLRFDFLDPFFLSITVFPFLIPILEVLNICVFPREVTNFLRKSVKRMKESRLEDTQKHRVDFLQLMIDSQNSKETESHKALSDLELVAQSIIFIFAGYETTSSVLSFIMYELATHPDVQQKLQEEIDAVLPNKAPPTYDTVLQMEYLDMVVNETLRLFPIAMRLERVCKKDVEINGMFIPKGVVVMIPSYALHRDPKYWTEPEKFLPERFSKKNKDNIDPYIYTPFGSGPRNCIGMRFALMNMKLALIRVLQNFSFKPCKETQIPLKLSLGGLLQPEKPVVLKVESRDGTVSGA

Cc1cccc(C)c1
inactive: caspase-3 activation [1] -0.476% | outcome [2] | caspase-3 activation [3] 0.714% | caspase-3 activation [4] 2.59% | outcome [5] | outcome [6] | Potency [7] | Potency [8]

O=C1OC(=O)c2c(Cl)c(Cl)c(Cl)c(Cl)c21
inactive: caspase-3 activation [1] -0.0678% | outcome [2] | caspase-3 activation [3] -0.63% | caspase-3 activation [4] 1.4% | outcome [5] | outcome [6] | Potency [7] | Potency [8]

CCCCC(CC)CNCC(CC)CCCC (stereo not given)
inactive: caspase-3 activation [1] -1.31% | outcome [2] | caspase-3 activation [3] -0.122% | caspase-3 activation [4] 0.754% | outcome [5] | outcome [6] | Potency [7] | Potency [8]

C/C=C1\CC2C=CC1C2 (stereo not given)
inactive: caspase-3 activation [1] -0.567% | outcome [2] | caspase-3 activation [3] 0.51% | caspase-3 activation [4] -0.412% | outcome [5] | outcome [6] | Potency [7] | Potency [8]

Fc1ccccc1
inactive: caspase-3 activation [1] -0.0832% | outcome [2] | caspase-3 activation [3] -0.374% | caspase-3 activation [4] -1.91% | outcome [5] | outcome [6] | Potency [7] | Potency [8]

C=CCCC
inactive: caspase-3 activation [1] -0.34% | outcome [2] | caspase-3 activation [3] 1.14% | caspase-3 activation [4] -1.75% | outcome [5] | outcome [6] | Potency [7] | Potency [8]

CC(C)(C)OC=O
inactive: caspase-3 activation [1] 1.35% | outcome [2] | caspase-3 activation [3] 0.183% | caspase-3 activation [4] -1.63% | outcome [5] | outcome [6] | Potency [7] | Potency [8]

Cc1ccc([N+](=O)[O-])c(N)c1
inactive: caspase-3 activation [1] -0.782% | outcome [2] | caspase-3 activation [3] -0.384% | caspase-3 activation [4] 0.555% | outcome [5] | outcome [6] | Potency [7] | Potency [8]

CN(C)CCCNCCCN
inactive: caspase-3 activation [1] -0.219% | outcome [2] | caspase-3 activation [3] -0.0657% | caspase-3 activation [4] 0.619% | outcome [5] | outcome [6] | Potency [7] | Potency [8]

FC(F)(F)c1ccccc1Cl
inactive: caspase-3 activation [1] 1.05% | outcome [2] | caspase-3 activation [3] 0.997% | caspase-3 activation [4] -1.13% | outcome [5] | outcome [6] | Potency [7] | Potency [8]

O=C(O)c1ccc(Cl)c(Cl)c1
inactive: caspase-3 activation [1] -0.246% | outcome [2] | caspase-3 activation [3] -0.517% | caspase-3 activation [4] 0.484% | outcome [5] | outcome [6] | Potency [7] | Potency [8]

O=Nc1ccc(NO)cc1
inactive: caspase-3 activation [1] 0.317% | outcome [2] | caspase-3 activation [3] 1.96% | caspase-3 activation [4] 11.4% | outcome [5] | outcome [6] | Potency [7] | Potency [8]

CCC(C)=O
inactive: caspase-3 activation [1] -0.0673% | outcome [2] | caspase-3 activation [3] 0.152% | caspase-3 activation [4] -2.5% | outcome [5] | outcome [6] | Potency [7] | Potency [8]

Nc1cccc([N+](=O)[O-])c1
inactive: caspase-3 activation [1] -0.828% | outcome [2] | caspase-3 activation [3] 0.491% | caspase-3 activation [4] 0.377% | outcome [5] | outcome [6] | Potency [7] | Potency [8]

O=[N+]([O-])c1ccc(CCO)cc1
inactive: caspase-3 activation [1] -1.2% | outcome [2] | caspase-3 activation [3] 0.267% | caspase-3 activation [4] -3.11% | outcome [5] | outcome [6] | Potency [7]

CC(C)(C)OCC1CO1 (stereo not given)
inactive: caspase-3 activation [1] 0.391% | outcome [2] | caspase-3 activation [3] 0.741% | caspase-3 activation [4] 2.04% | outcome [5] | outcome [6] | Potency [7] | Potency [8]

NCCCCCCN
inactive: caspase-3 activation [1] 0.654% | outcome [2] | caspase-3 activation [3] 1.31% | caspase-3 activation [4] -1.45% | outcome [5] | outcome [6] | Potency [7] | Potency [8] | Potency [9]

COc1ccc(N)c(C)c1
inactive: caspase-3 activation [1] 2.2% | outcome [2] | caspase-3 activation [3] 0.764% | caspase-3 activation [4] -0.876% | outcome [5] | outcome [6] | Potency [7] | Potency [8] | Potency [9]

Cc1ccccc1Br
inactive: caspase-3 activation [1] -0.877% | outcome [2] | caspase-3 activation [3] 0.309% | caspase-3 activation [4] -0.786% | outcome [5] | outcome [6] | Potency [7] | Potency [8] | Potency [9]

CCCCCCO
inactive: caspase-3 activation [1] 0.267% | outcome [2] | caspase-3 activation [3] 0.291% | caspase-3 activation [4] 0.42% | outcome [5] | outcome [6] | Potency [7] | Potency [8] | Potency [9]

OCCO
inactive: caspase-3 activation [1] -0.444% | outcome [2] | caspase-3 activation [3] -0.0515% | caspase-3 activation [4] 0.819% | outcome [5] | outcome [6] | Potency [7] | Potency [8] | Potency [9]

OC1CCCC1
inactive: caspase-3 activation [1] -0.56% | outcome [2] | caspase-3 activation [3] 0.647% | caspase-3 activation [4] -1.06% | outcome [5] | outcome [6] | Potency [7] | Potency [8] | Potency [9]

O=C1CCC(=O)O1
inactive: caspase-3 activation [1] 0.974% | outcome [2] | caspase-3 activation [3] 0.691% | caspase-3 activation [4] 0.163% | outcome [5] | outcome [6] | Potency [7] | Potency [8] | Potency [9]
